ATXN viability: Viability Counterscreen for Primary qHTS for Inhibitors of ATXN expression; S2 cells (HEK-293 line with an ATXN2-luciferase reporter) viability, CellTiter-Fluor protease fluorescence, 24 h; Potency, µM (doses to about 56.7 µM), hits mostly cytotoxic; hit rate 0.49% among 400,000; AID 651635, 2014; note: nearly all actives have a fitted effect of over 40% in size
TGFb inhibitor: qHTS for Inhibitors of TGF-b | hit rate 1.2% among 410,000 | Potency, µM (titrated, usually from 46.1 µM), usual class: inhibitors | HepG2 CAGA-GFP TGF-b/SMAD3 reporter, GFP fluorescence, 18 h; TGF-beta stimulated, 500 pg/mL final; note: nearly all actives have a fitted effect of over 65% in size
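HEPG2 CAGA-GFP reporter cells (1000/well, DMEM with 1% FBS) received compounds, then recombinant TGF-beta at 500 pg/mL final for 18 hours at 37 degrees C. Per-cell GFP summed per well was normalised to unstimulated and stimulated DMSO controls before curve fitting.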
ATXN2 expr inh: Primary qHTS for Inhibitors of ATXN expression. Potency, µM (highest dose often 57 µM), actives largely listed as inhibitors. HEK-293 ATXN2-luciferase reporter, luminescence, 24 h. hit rate 0.72% among 360,000; note: nearly all actives have a fitted effect of over 55% in size
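ATXN2-luciferase reporter cells (luciferase flanked by upstream and downstream ATXN2 gene portions) were treated 24 h at 37 °C with compounds at up to 57 uM. SteadyGlo luminescence gave expression; GF-AFC fluorescence gave viability.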
Apoferritin bind: qHTS Assay for Identification of Novel General Anesthetics; hit rate 0.074% among 350,000; Ferritin light chain (Equus caballus), P02791; Potency, µM (highest dose often 77.5 µM), usual class: inhibitors; apoferritin/1-aminoanthracene competitive binding, fluorescence; note: nearly all actives have a fitted effect of over 20% in size
Target sequence (P02791 2-175 limits assumed): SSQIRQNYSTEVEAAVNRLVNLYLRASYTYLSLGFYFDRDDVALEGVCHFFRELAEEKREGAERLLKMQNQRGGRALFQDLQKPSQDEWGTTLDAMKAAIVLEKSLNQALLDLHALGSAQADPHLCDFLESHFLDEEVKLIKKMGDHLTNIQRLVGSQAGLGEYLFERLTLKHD
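Horse-spleen apoferritin (10 uM) in 50% saturated 1-aminoanthracene in PBS was incubated 10 min at room temperature with compound. Fluorescence (ex 380, em 535 nm) was normalized to free and bound 1-AMA, with concentration-response fitted by a four-parameter Hill equation.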
HepG2 viability: qHTS for Inhibitors of TGF-b: Cytotox Counterscreen; Potency, µM (top dose mostly 46.1 µM), most hits filed as cytotoxic; hit rate 0.76% among 410,000; HepG2 CAGA-GFP viability, ATP luminescence, 18 h; AID 588856, 2011
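CellTiter-Glo luminescence gave cytotoxicity after 18 hours at 37 degrees C. The cells were HepG2 CAGA-GFP in 1% FBS DMEM, stimulated with 500 pg/mL TGF-beta after compound addition. %Activity was normalised to no-cell wells (complete cell-killing) and DMSO (no toxicity), and curves were fitted and classified.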
Large screens that a line does not name were inactive. Rows were chosen to be rich in hits. Some 2.4% of all compounds tested hit in one or more screens of this group. Calls come from the whole dose curve; as a rule, active = well fitted curve in the direction sought with a large enough effect; inconclusive = small, poorly fitted or top-dose-only effect, or another doubt; inactive = no such curve, though single readings can be large; an effect the other way counts as inactive or inconclusive.

COc1cc(OC)cc(-c2cc3nc(C)c(CCC(=O)NC(C)CCc4ccco4)c(C)n3n2)c1 (stereo not drawn)	ATXN2 expr inh inconclusive
CC(C)(C)c1ccc(C2NC(=O)c3n[nH]c(-c4cccs4)c32)cc1 (stereo not drawn)	TGFb inhibitor inconclusive, Apoferritin bind inconclusive, HepG2 viability 11.2µM (no result: ATXN viability, ATXN2 expr inh)
Cc1nc(-c2cccs2)sc1C(=O)NN	none
S=C(NCCCc1cnc[nH]1)NCCCN(Cc1ccc(Cl)cc1)c1ccc(Br)cn1	ATXN viability 28µM, TGFb inhibitor inconclusive, ATXN2 expr inh inconclusive (no result: Apoferritin bind)
Cc1nc(NC(=O)c2ccco2)sc1C(=O)O	HepG2 viability 5µM
COc1cc(OC)cc(C2=NCCN2)c1	none
CNc1ncnc(Sc2nc(N)nc3nc[nH]c23)c1[N+](=O)[O-]	ATXN viability inconclusive, TGFb inhibitor inconclusive, ATXN2 expr inh inconclusive (no result: Apoferritin bind)
COc1ccc2c(c1)c(=O)c(C(=O)c1ccc(C)cc1)cn2Cc1ccccc1F	ATXN viability 25µM, TGFb inhibitor inconclusive, ATXN2 expr inh inconclusive, Apoferritin bind inconclusive
COc1ccc(NC(=O)C(Cl)=C(Cl)Cl)cn1	none
CCc1ccc(C2c3c(-c4ccccc4O)n[nH]c3C(=O)N2Cc2ccncc2)cc1 (stereo not drawn)	ATXN viability 25.1µM, TGFb inhibitor inconclusive
Cc1ccc(C(C)C)c(OCc2ccc(C(=O)N/N=C/c3ccc(C(=O)O)cc3)cc2)c1	none (no result: ATXN2 expr inh)
CCOC(=O)c1ccc(N2C(=O)c3[nH]nc(-c4ccccc4)c3C2c2ccc(CC)cc2)cc1 (stereo not drawn)	TGFb inhibitor 11µM, ATXN2 expr inh inconclusive, HepG2 viability 11µM (no result: ATXN viability)
CN1CCC(NCCC(c2ccc(F)cc2)c2ccc(Cl)cc2)CC1 (stereo not drawn)	TGFb inhibitor inconclusive, ATXN2 expr inh 25µM, HepG2 viability 16µM (no result: ATXN viability)
Cc1onc(-c2c(F)cccc2Cl)c1C(=O)c1ccccc1O	HepG2 viability 5.6µM
S=C(NCCCc1cnc[nH]1)NCCCN(CCc1ccc(Cl)cc1)c1ccc(Br)cn1	TGFb inhibitor inconclusive, HepG2 viability 10µM (no result: ATXN viability, ATXN2 expr inh, Apoferritin bind)
Cc1ccc(-c2cn3c(n2)sc2cc(C(=O)NCCCN4CCCCCC4)ccc23)cc1	HepG2 viability 10µM (no result: ATXN viability, ATXN2 expr inh)
COc1ccc(-c2cc3nc(NCCCN(C)C)n(C)c(=O)c3s2)cc1OC	none (no result: Apoferritin bind)
CC(=O)OCC(=O)[C@@]1(O)CC[C@H]2[C@@H]3CCC4=CC(=O)C=C[C@]4(C)[C@@H]3[C@@H](O)C[C@@]21C	none (no result: ATXN viability, TGFb inhibitor, Apoferritin bind, HepG2 viability)
COc1ccc(OC)c(CNS(=O)(=O)c2ccc(-c3coc(C)n3)cc2)c1	none
NC(=O)[C@H]1CCCN1C(=O)[C@H](Cc1cnc[nH]1)NC(=O)[C@@H]1CCC(=O)N1	none (no result: ATXN viability, TGFb inhibitor, ATXN2 expr inh, HepG2 viability)
CC1=C(C)C(=O)C(C(CCCCCC(=O)O)c2ccccc2)=C(C)C1=O (stereo not drawn)	none (no result: TGFb inhibitor, Apoferritin bind, HepG2 viability)
CCOc1ccc(NC(=O)COC(=O)c2ccccc2OCC(=O)N(C)C)cc1	none (no result: ATXN viability, ATXN2 expr inh, Apoferritin bind)
CC(C(=O)Nc1ccccc1)N(c1cccc(Cl)c1)S(C)(=O)=O (stereo not drawn)	none
O=C(CSc1nnc(CNc2ccc(F)cc2)n1Cc1ccccc1)NCc1ccco1	none
COc1ccc(C(=O)c2cn(Cc3ccc(F)cc3)c3ccc(C)cc3c2=O)cc1	ATXN viability 18µM, TGFb inhibitor inconclusive, ATXN2 expr inh inconclusive, Apoferritin bind inconclusive
CCCCCCCCC(=O)N/N=C/c1ccccn1	TGFb inhibitor inconclusive, Apoferritin bind 12.6µM
O=[N+]([O-])c1ccc(CNc2cccc(F)c2)s1	Apoferritin bind inconclusive
Cc1nc(-c2ccc(C(F)(F)F)cc2)sc1C(=O)NN	ATXN2 expr inh 16µM
Cc1nn(C)cc1C(=O)Nc1cc(Oc2ccc(Cl)cc2)cc([N+](=O)[O-])c1	none
CCN(CC)S(=O)(=O)c1ccc2c(c1)nc(CN(C)C(=O)c1cccc(Cl)c1)n2C	none
O=C(NCCCN1CCCC(O)C1)c1cc(COc2ccc(F)cc2F)on1 (stereo not drawn)	none
CCOC(=O)c1ccc(N2C(=O)c3[nH]nc(-c4ccc(C)cc4)c3C2c2ccc(O)cc2)cc1 (stereo not drawn)	ATXN viability inconclusive, TGFb inhibitor inconclusive, ATXN2 expr inh inconclusive
O=C1C=CC2(OCCCO2)C(Br)=C1	none (no result: ATXN viability, TGFb inhibitor, ATXN2 expr inh, HepG2 viability)
O=C1C=C(Nc2ccccc2)c2ccccc2C1=O	ATXN viability 28.2µM, TGFb inhibitor 3.16µM, ATXN2 expr inh inconclusive, HepG2 viability 3.55µM
COc1cc(CN(C)CC2CCCN(CCc3ccccc3F)C2)cc(Cl)c1OC (stereo not drawn)	ATXN viability 18µM, ATXN2 expr inh inconclusive
CCc1ccc(NC2=CC(=O)C(=O)c3ccccc32)cc1	ATXN viability inconclusive, TGFb inhibitor 2µM, ATXN2 expr inh inconclusive, HepG2 viability 2.82µM (no result: Apoferritin bind)
CC#CCn1c(N2CCC[C@@H](N)C2)nc2c1c(=O)n(Cc1nc(C)c3ccccc3n1)c(=O)n2C	none (no result: ATXN viability, TGFb inhibitor, Apoferritin bind, HepG2 viability)
COc1ccc(C(C#N)c2ccc(=O)[nH]n2)cc1 (stereo not drawn)	none
O=C1C=C(Nc2cccc3cccnc23)c2ccccc2C1=O	ATXN viability 14.1µM, TGFb inhibitor 5.01µM, HepG2 viability 3.55µM
Cc1ccc(NC(=S)N(CCCN2CCCC2)Cc2cccn2Cc2ccc(Cl)cc2)cc1Cl	ATXN viability inconclusive, ATXN2 expr inh inconclusive
CN(C)CCCNc1nc2cc(-c3cccc(C(F)(F)F)c3)sc2c(=O)n1C	ATXN viability 32µM, TGFb inhibitor inconclusive, ATXN2 expr inh 20µM (no result: Apoferritin bind)
Cc1ccc(NC(=O)NCc2ccccn2)c(C)c1	none
CCC(C(=O)N1CCN(c2ccc(OC)cc2)CC1)n1nc(C)n2c(cc3occc32)c1=O (stereo not drawn)	ATXN viability inconclusive, TGFb inhibitor 10µM
Cc1ccc(C(=O)Nc2cccc(C(F)(F)F)c2)cc1Nc1ccccn1	ATXN viability 31.6µM, ATXN2 expr inh inconclusive
CCc1cc(-c2[nH]ncc2-c2ccc([N+](=O)[O-])cc2)c(O)cc1OC	TGFb inhibitor 13µM, Apoferritin bind inconclusive
CN(C)CCOc1ccc2c(c1)C(=O)C(=Cc1ncc([N+](=O)[O-])n1C)C2	ATXN viability inconclusive, TGFb inhibitor 1.4µM (no result: ATXN2 expr inh, Apoferritin bind)
